Measured values reported in PubChem BioAssay (Tox21).
Results filed as inconclusive are left out. The source made the active and inactive calls. Unless noted, the call rests on the fitted dose curve.

Columns and labels:
[1] = biological target: Peroxisome proliferator-activated receptor delta (Homo sapiens) (UniProt Q03181); assay: qHTS assay to identify small molecule agonists of the peroxisome proliferator-activated receptor delta (PPARd) signaling pathway (AID 743212); further: on the % scale 0 is the no-effect control and ±100 the full control effect
How it was run: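 GeneBLAzer PPARd UAS-bla HEK293H cells (beta-lactamase reporter under UAS control), plated and rested 5 h at 37 C, then exposed to compounds in DMSO at 37 C; LiveBLAzer B/G FRET substrate added, 2 h room temperature, fluorescence read.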

[2] = qHTS assay to identify small molecule antagonists of the peroxisome proliferator-activated receptor delta (PPARd) signaling pathway - cell viability counter screen (AID 743213; active means well fitted curve in the direction sought with a large enough effect in the repeat runs; an effect the other way counts as inactive or inconclusive; further: on the % scale 0 is the no-effect control and ±100 the full control effect; nearly all actives have a fitted effect of over 50% in size)
How it was run: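 HEK293H cells with the PPARd UAS-bla reporter, co-treated 17 h at 37 C with compounds and L165041 (300 nM final), were lysed with CellTiter-Glo. Luminescence indicated viable cell content.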

[3] = biological target: Peroxisome proliferator-activated receptor delta (Homo sapiens) (UniProt Q03181); assay: qHTS assay to identify small molecule antagonists of the peroxisome proliferator-activated receptor delta (PPARd) signaling pathway (AID 743215; active means well fitted inhibition curve with a large enough effect in the signal ratio in the repeat runs, not every such curve was filed as active; the % refers to the signal ratio;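 further: cells stimulated with agonist L165041 at 300 nM final during compound exposure; series mostly up to about 62 µM; on the % scale 0 is the no-effect control and ±100 the full control effect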)
How it was run: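 PPARd-bla HEK293H cells (UAS-bla reporter) preincubated 5 h, then given compound plus 300 nM final L165041 agonist for 17 h at 37 C. Beta-lactamase activity read by LiveBLAzer B/G FRET substrate fluorescence after 2 h at room temperature.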

[4] = qHTS assay to identify small molecule agonists of the farnesoid-X-receptor (FXR) signaling pathway - cell viability counter screen (AID 743218; active means well fitted curve in the direction sought with a large enough effect in the repeat runs; an effect the other way counts as inactive or inconclusive; further: on the % scale 0 is the no-effect control and ±100 the full control effect; nearly all actives have a fitted effect of over 45% in size)
How it was run: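 FXR-UAS-bla HEK 293T cells exposed to compounds for 16 h at 37C. Cytotoxicity read in the same wells by CellTiter-Glo luminescence after 30 min at room temperature, following the beta-lactamase FRET read.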

[5] = qHTS assay to identify small molecule antagonists of the farnesoid-X-receptor (FXR) signaling pathway - cell viability counter screen (AID 743221; active means well fitted cell-killing curve with a large enough effect in the repeat runs, not every such curve was filed as active; further: on the % scale 0 is the no-effect control and ±100 the full control effect; nearly all actives have a fitted effect of over 50% in size)
How it was run: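 Quantitative HTS of the Tox21 10K library run in parallel with the beta-lactamase reporter read. HEK 293T cells carrying a UAS-driven bla reporter got compound and 50 uM CDCA (final) for 16 h; ATP-based luminescence followed.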

[6] = biological target: Vitamin D3 receptor (Homo sapiens) (UniProt P11473); assay: qHTS assay to identify small molecule agonists of the vitamin D receptor (VDR) signaling pathway (AID 743222); further: on the % scale 0 is the no-effect control and ±100 the full control effect
How it was run: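 VDR-bla cells plated 4 h at 37 C, then exposed to compounds for 16 h at 37 C. Beta-lactamase reporter activity measured by fluorescence after 2 h room-temperature loading with LiveBLAzer B/G FRET substrate.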

[7] = qHTS assay to identify small molecule agonists of the vitamin D receptor (VDR) signaling pathway - cell viability counter screen (AID 743224; active means well fitted curve in the direction sought with a large enough effect in the repeat runs; an effect the other way counts as inactive or inconclusive; further: series mostly up to about 63 µM; on the % scale 0 is the no-effect control and ±100 the full control effect; nearly all actives have a fitted effect of over 50% in size)
How it was run: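 VDR-bla cells, 4 h after plating, exposed to compounds for 16 h at 37C; viability then read in the same wells as CellTiter-Glo luminescence after 30 min at room temperature, following the bla FRET read.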

[8] = qHTS assay to identify small molecule antagonists of the vitamin D receptor (VDR) signaling pathway - cell viability counter screen (AID 743225; active means well fitted curve in the direction sought with a large enough effect in the repeat runs; an effect the other way counts as inactive or inconclusive; further: on the % scale 0 is the no-effect control and ±100 the full control effect; nearly all actives have a fitted effect of over 50% in size)
How it was run: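 Cells (VDR-UAS-bla HEK 293T) are plated, rested 4 h at 37C, dosed with compound and 3 nM final 1-alpha,25-dihydroxy vitamin D3, and incubated 16 h. Viability is taken from CellTiter-Glo luminescence in the reporter wells.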

[9] = qHTS assay to identify small molecule agonists of the NFkB signaling pathway (AID 1159509; active means well fitted curve in the direction sought with a large enough effect in the signal ratio in the repeat runs, not every such curve was filed as active; the % refers to the signal ratio; further: series mostly up to about 61 µM; on the % scale 0 is the no-effect control and ±100 the full control effect)
How it was run: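 After overnight attachment, reporter cells received test compounds, DMSO or positive controls and were incubated 5 hr at 37 C. FRET substrate was then added for 1.5 hr at room temperature before dual-emission fluorescence reading.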

[10] = qHTS assay to identify small molecule agonists of the NFkB signaling pathway - cell viability counter screen (AID 1159515); further: series mostly up to about 61 µM; on the % scale 0 is the no-effect control and ±100 the full control effect; nearly all actives have a fitted effect of over 55% in size
How it was run: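 NFkB-bla ME-180 cells, 2,000/well, plated overnight at 37 C; compound added for 5 hr at 37 C. Viability read in the same wells as the bla reporter, by CellTiter-Glo luminescence after 30 min at room temperature.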

[11] = qHTS assay to identify small molecule agonists of the endoplasmic reticulum stress response signaling pathway - cell viability counter screen (AID 1159517)
How it was run: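 Luminescence readout: CellTiter-Glo, 30 min RT, same wells as the ESRE-bla reporter read. HeLa ESRE-bla, 1,500 cells/well, o/n 37 C; cpd 5 hr 37 C/5% CO2.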

[12] = qHTS assay to identify small molecule agonists of the AP-1 signaling pathway - cell viability counter screen (AID 1159525); further: nearly all actives have a fitted effect of over 55% in size
How it was run: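 ME-180 AP-1-bla, 2500 cells/well, Opti-MEM + 0.5% dialyzed FBS; overnight 37 °C; cpd 15-pt titration, 5 h 37 °C; CellTiter-Glo 30 min RT; luminescence read; normalised to TOAB and DMSO controls.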

[13] = qHTS assay to identify small molecule agonists of the AP-1 signaling pathway (AID 1159526); further: on the % scale 0 is the no-effect control and ±100 the full control effect
[14] = biological target: Vitamin D3 receptor (Homo sapiens) (UniProt P11473); assay: qHTS assay to identify small molecule antagonists of the vitamin D receptor (VDR) signaling pathway (AID 743223; active means well fitted inhibition curve with a large enough effect in the signal ratio in the repeat runs, not every such curve was filed as active; the % refers to the signal ratio; further: on the % scale 0 is the no-effect control and ±100 the full control effect)
How it was run: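 Fluorescence from LiveBLAzer B/G FRET substrate, read after 2 h at room temperature, reflects beta-lactamase reporter activity in VDR-bla cells treated 16 h at 37C with compounds and agonist 1alpha,25-dihydroxyvitamin D3 (3 nM final).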

[15] = biological target: Retinoic acid receptor RXR-alpha (Homo sapiens) (UniProt P19793); assay: qHTS assay to identify small molecule agonists of the RXR signaling pathway (AID 1159527); further: on the % scale 0 is the no-effect control and ±100 the full control effect; nearly all actives have a fitted effect of over 35% in size
How it was run: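 qHTS of the Tox21 10K library in GeneBLAzer RXR-alpha HEK 293T cells carrying a beta-lactamase reporter […]; 16 hr treatment, 9-cis retinoic acid as agonist control, FRET read-out.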

[16] = biological target: Bile acid receptor (Homo sapiens) (UniProt Q96RI1); assay: qHTS assay to identify small molecule agonists of the farnesoid-X-receptor (FXR) signaling pathway (AID 743220; active means well fitted activation curve with a large enough effect in the signal ratio in the repeat runs, not every such curve was filed as active; the % refers to the signal ratio; further: on the % scale 0 is the no-effect control and ±100 the full control effect)
How it was run: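 Beta-lactamase reporter under UAS control in GeneBLAzer FXR HEK 293T cells (5000/well) measured with LiveBLAzer FRET substrate after 2 h at room temperature. Compound exposure lasted 16 h at 37C.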

[17] = qHTS assay to identify small molecule antagonists of the retinoid-related orphan receptor gamma (ROR-gamma) signaling pathway - cell viability counter screen (AID 1159520; active means well fitted curve in the direction sought with a large enough effect in the repeat runs; an effect the other way counts as inactive or inconclusive)
How it was run: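 Tet-on ROR gamma CHO cells (1,000/well) were plated 4 hr, given compounds in DMSO for 2 hr at 37 C, then induced with 1 uM final doxycycline for 16 hr. Viability was read as ATP by CellTiter-Glo luminescence after 30 min.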

[18] = biological target: Nuclear receptor ROR-gamma (Homo sapiens) (UniProt P51449); assay: qHTS assay to identify small molecule antagonists of the retinoid-related orphan receptor gamma (ROR-gamma) signaling pathway (AID 1159521; active means well fitted curve in the direction sought with a large enough effect in the repeat runs; an effect the other way counts as inactive or inconclusive)
How it was run: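 RORγ antagonism is scored from reduced reporter luminescence in Tet-on CHO cells. Induction used 1 uM final doxycycline hyclate for 16 h at 37 C, following a 2 h compound exposure.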

[19] = qHTS assay to identify small molecule agonists of the endoplasmic reticulum stress response signaling pathway (AID 1159516; active means well fitted activation curve with a large enough effect in the signal ratio in the repeat runs, not every such curve was filed as active; the % refers to the signal ratio; further: on the % scale 0 is the no-effect control and ±100 the full control effect)
How it was run: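 CellSensor ESRE-bla HeLa cells, 1,500 per well, plated overnight, then exposed to compounds for 5 hr at 37 C. Beta-lactamase reporter read with LiveBLAzer B/G FRET substrate after 2 hr at room temperature, 405 nm excitation, 460 and 530 nm emission.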

[20] = biological target: Bile acid receptor (Homo sapiens) (UniProt Q96RI1); assay: qHTS assay to identify small molecule antagonists of the farnesoid-X-receptor (FXR) signaling pathway (AID 743217; active means well fitted inhibition curve with a large enough effect in the signal ratio in the repeat runs, not every such curve was filed as active; the % refers to the signal ratio; further: on the % scale 0 is the no-effect control and ±100 the full control effect)
How it was run: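 FXR-UAS-bla HEK 293T cells (beta-lactamase reporter) given compound plus chenodeoxycholic acid (50 uM final), 16 h at 37C. LiveBLAzer B/G FRET substrate added for 2 h at room temperature; fluorescence read.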

Bile acid receptor (Homo sapiens), sequence (Q96RI1 whole entry, looked up): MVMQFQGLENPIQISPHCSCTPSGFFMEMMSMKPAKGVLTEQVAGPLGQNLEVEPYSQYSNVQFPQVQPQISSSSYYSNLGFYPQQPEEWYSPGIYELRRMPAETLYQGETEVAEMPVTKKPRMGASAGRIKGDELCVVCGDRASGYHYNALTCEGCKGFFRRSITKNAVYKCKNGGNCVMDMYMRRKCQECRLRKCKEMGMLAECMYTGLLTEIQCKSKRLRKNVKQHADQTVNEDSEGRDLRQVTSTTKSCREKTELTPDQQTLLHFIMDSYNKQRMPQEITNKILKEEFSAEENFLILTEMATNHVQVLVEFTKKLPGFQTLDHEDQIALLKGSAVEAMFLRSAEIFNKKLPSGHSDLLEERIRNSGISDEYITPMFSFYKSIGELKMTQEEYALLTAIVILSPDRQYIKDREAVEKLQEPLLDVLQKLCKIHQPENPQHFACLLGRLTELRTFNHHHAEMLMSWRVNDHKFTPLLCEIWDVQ
Peroxisome proliferator-activated receptor delta (Homo sapiens), sequence (Q03181 whole entry, looked up): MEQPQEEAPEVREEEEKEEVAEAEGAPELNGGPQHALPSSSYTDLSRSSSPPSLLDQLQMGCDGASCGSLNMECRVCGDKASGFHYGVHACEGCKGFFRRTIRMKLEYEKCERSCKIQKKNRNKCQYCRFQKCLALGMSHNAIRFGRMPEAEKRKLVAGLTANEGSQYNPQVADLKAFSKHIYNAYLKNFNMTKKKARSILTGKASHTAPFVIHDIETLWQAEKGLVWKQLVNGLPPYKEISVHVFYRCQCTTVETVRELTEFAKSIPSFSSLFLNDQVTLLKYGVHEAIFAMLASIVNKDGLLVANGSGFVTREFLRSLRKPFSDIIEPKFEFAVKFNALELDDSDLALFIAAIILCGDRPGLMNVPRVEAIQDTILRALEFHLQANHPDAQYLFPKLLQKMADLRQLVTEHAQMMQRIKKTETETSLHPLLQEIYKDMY
Retinoic acid receptor RXR-alpha (Homo sapiens), sequence (P19793 whole entry, looked up): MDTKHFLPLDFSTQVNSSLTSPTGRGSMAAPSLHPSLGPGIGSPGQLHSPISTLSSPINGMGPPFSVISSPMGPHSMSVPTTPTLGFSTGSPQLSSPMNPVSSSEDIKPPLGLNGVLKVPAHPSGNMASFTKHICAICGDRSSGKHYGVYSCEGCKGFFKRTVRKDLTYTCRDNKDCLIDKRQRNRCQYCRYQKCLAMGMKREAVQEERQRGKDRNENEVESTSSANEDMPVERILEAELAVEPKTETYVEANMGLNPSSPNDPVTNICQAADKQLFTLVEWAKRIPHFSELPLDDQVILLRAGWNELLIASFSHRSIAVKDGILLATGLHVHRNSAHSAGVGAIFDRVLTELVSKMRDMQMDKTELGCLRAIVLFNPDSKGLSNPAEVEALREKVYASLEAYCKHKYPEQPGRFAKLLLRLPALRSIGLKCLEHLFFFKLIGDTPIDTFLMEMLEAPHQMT
Vitamin D3 receptor (Homo sapiens), sequence (P11473 whole entry, looked up): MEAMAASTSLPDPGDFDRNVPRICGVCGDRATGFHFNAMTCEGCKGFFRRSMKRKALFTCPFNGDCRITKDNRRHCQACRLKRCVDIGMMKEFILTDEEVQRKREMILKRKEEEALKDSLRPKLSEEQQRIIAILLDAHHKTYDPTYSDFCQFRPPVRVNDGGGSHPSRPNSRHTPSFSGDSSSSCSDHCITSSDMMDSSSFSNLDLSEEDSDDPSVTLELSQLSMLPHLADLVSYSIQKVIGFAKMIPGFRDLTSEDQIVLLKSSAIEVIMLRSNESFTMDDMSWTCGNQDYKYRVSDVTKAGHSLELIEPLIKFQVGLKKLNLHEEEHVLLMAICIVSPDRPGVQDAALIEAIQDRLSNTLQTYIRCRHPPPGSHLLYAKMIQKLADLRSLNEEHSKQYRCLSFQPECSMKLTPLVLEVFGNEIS

C=C(C)CN(CC)c1c([N+](=O)[O-])cc(C(F)(F)F)cc1[N+](=O)[O-]
inactive: outcome [1] | outcome [2] | outcome [3] | Potency [4] | outcome [5] | outcome [6] | Potency [7] | outcome [8] | outcome [9] | outcome [10] | Potency [11] | Potency [12] | outcome [13]

CCCCCCBr
inactive: outcome [5] | outcome [6] | outcome [14] | outcome [8] | outcome [9] | outcome [10] | Potency [11] | Potency [12] | outcome [13] | Potency [15]

O=C(CCN1CC1)OCC(CO)(COC(=O)CCN1CC1)COC(=O)CCN1CC1
inactive: outcome [2] | Potency [4] | outcome [16] | outcome [5] | Potency [7] | outcome [8] | outcome [9] | outcome [10] | Potency [11] | Potency [17] | Potency [18] | Potency [12] | outcome [13] | Potency [15]

CC1=C(C(=O)O)N2C(=O)[C@@H](N)[C@H]2SC1
inactive: outcome [1] | outcome [2] | outcome [3] | Potency [4] | outcome [5] | Potency [7] | outcome [8] | outcome [9] | outcome [10] | Potency [11] | activity, negative = cytotoxicity [17] 0.102% [at 19 µM] | viability change, negative = cytotoxic [12] 19.2% [at 15.8 µM] | activation [13] -1.04% [at 15.8 µM] | activation [15] 0.217% [at 15.8 µM]

O=C(Nc1ccccc1)c1ccccc1I
inactive: outcome [1] | outcome [2] | Potency [4] | outcome [5] | Potency [7] | outcome [8] | outcome [9] | outcome [10] | outcome [19] | Potency [11] | Potency [12] | outcome [13]

COC(=O)C(c1ccccc1)C1CCCCN1 (stereo not given)
inactive: outcome [2] | Potency [20] | outcome [16] | outcome [6] | outcome [14] | Potency [7] | outcome [8] | outcome [9] | outcome [10] | Potency [11] | Potency [12] | outcome [13] | Potency [15]

ClC(Br)Br
inactive: outcome [1] | outcome [2] | outcome [3] | Potency [4] | outcome [16] | outcome [5] | outcome [8] | outcome [9] | outcome [10] | Potency [11] | Potency [17] | Potency [12] | outcome [13]

Cc1nnc2n1-c1sc(CCC(=O)N3CCOCC3)cc1C(c1ccccc1Cl)=NC2
inactive: outcome [1] | outcome [2] | Potency [4] | outcome [5] | outcome [8] | outcome [9] | outcome [10] | Potency [11] | Potency [18] | Potency [12] | outcome [13] | Potency [15]

COc1ccc(C(=O)N2CCCC2=O)cc1
inactive: outcome [1] | outcome [2] | outcome [3] | Potency [4] | outcome [5] | outcome [8] | outcome [9] | outcome [10] | Potency [11] | Potency [17] | Potency [18] | Potency [12] | outcome [13] | Potency [15]
